# Assay outcomes deposited in PubChem by National Center for Advancing Translational Sciences (NCATS).
# Sfp PPTase inh: inhibitors of Bacillus subtilis Sfp phosphopantetheinyl transferase; Potency, µM, most hits filed as inhibitors; AID 1490; Q9F4F7; Biochemical Sfp PPTase activity, qHTS; 310,000 tested, 3.5% active;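 also: the enzyme is Sfp with the accession as filed and its product quenches rhodamine fluorescence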
#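 Step 1, compound plus 15 nM Sfp-PPTase, 15 min, room temperature. Step 2, add rhodamine-CoA (5 uM) and BHQ-2-YbbR (12.5 uM). Step 3, read 525/598 nm fluorescence at 0 and 30 min.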
# TDP1 block: blocks human tyrosyl-DNA phosphodiesterase 1. recombinant TDP1, AlphaScreen DNA substrate cleavage. AID 485290. Potency, µM (doses to about 130 µM), usual class: inhibitors. 350,000 tested, 0.28% active. Q9NUW8; also: nearly all actives have a fitted effect of over 40% in size
#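 AlphaScreen read-out: signal falls as enzyme removes the 3' tyrosine-FITC from a 5'-biotinylated DNA oligo (15 nM, 5 min, RT). Enzyme was E. coli-made recombinant Tdp1 at 1 nM, exposed to compound for 15 min beforehand; beads 10 ug/ml, 10 min.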
# HP1b binding inh: inhibitors of HP1-beta chromodomain binding to methylated histone tails. P83916. AlphaScreen HP1-beta / biotin-H3K9me3 peptide binding. Potency, µM (titrated, usually from 114 µM), hits mostly inhibitors. 390,000 tested, 0.56% active. AID 540317; also: nearly all actives have a fitted effect of over 70% in size
#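 HP1-beta protein (50 nM final) preincubated 30 min at room temperature with biotinylated H3(1-18)K9me3 peptide (50 nM) in PBS pH 7.4, 0.01% Tween-20, then compound added for 30 min. AlphaScreen streptavidin donor/nickel chelate acceptor beads (10 ug/mL final), 30 min dark, luminescence read.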
# JMJD2A Tudor: blocks the human JMJD2A Tudor domain. AID 504339. 390,000 tested, 4.4% active. AlphaScreen JMJD2A-Tudor / H3K4me3 peptide binding. O75164. Potency, µM (doses to about 114 µM), most hits filed as inhibitors; also: nearly all actives have a fitted effect of over 50% in size
# Target sequence (O75164 whole entry, looked up, the tested form may be a part): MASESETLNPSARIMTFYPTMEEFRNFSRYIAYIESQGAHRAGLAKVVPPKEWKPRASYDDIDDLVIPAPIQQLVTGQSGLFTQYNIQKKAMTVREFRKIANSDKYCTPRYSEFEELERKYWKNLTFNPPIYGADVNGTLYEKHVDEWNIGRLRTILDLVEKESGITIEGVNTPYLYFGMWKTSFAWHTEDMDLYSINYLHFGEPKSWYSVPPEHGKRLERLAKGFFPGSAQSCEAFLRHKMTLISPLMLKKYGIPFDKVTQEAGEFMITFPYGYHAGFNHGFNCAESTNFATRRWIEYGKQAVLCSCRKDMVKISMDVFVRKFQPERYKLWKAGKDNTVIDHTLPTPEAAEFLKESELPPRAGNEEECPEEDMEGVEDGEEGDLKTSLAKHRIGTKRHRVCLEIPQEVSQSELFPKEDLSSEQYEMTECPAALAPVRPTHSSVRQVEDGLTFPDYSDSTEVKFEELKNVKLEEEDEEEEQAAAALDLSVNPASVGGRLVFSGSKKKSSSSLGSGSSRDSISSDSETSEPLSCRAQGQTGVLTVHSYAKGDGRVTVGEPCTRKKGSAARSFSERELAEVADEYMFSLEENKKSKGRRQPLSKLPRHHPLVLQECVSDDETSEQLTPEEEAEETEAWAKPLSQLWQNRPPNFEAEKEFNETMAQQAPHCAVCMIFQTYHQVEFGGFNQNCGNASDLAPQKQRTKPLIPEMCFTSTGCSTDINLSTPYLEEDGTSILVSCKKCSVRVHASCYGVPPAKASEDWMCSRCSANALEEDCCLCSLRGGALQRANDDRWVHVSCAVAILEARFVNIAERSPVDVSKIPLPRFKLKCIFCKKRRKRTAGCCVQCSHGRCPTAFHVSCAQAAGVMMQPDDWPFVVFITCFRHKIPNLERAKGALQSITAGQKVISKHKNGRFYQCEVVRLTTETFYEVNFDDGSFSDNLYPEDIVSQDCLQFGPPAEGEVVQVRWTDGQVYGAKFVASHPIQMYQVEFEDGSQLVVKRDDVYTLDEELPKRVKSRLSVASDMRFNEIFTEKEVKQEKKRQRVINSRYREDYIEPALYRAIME
# G9a inh: G9a (human) methyltransferase inhibition; Potency, µM (series often up to 102 µM), most hits filed as inhibitors; G9a H3K9 monomethylation, AlphaScreen, 2 h; Q96KQ7; 350,000 tested, 8.8% active; also: nearly all actives have a fitted effect of over 75% in size
#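 Chemiluminescent proximity detection of H3K9 monomethylation, read after 10 min bead incubation in the dark. Reaction: 20 nM G9a, 500 nM biotin-H3K9 peptide, 20 uM SAM cofactor, 2 h, room temperature, following 15 min enzyme-compound preincubation.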
# BAZ2B inh: inhibitors of human BAZ2B bromodomain. Q9UIF8. AlphaScreen BAZ2B-H3K14Ac peptide displacement. Potency, µM (highest dose often 114 µM), actives largely listed as inhibitors. 360,000 tested, 4.4% active. AID 504333; also: nearly all actives have a fitted effect of over 60% in size
#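 AlphaScreen displacement of biotin-H3(5-23)K14Ac peptide (50 nM final) from BAZ2B (50 nM final) in PBS pH 7.4, 0.01% Tween-20; complex preformed 30 min RT, then compounds (top 110 uM) 30 min RT, beads 20 min dark.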
# Hits are given with their value; . = inactive; ? = inconclusive; / = no result shown; [ ] = remark or other dose. A selection: hits, their analogues and other compounds. The true share with any hit is near 12%. Calls follow the shape of the dose curve; as a rule, active = well fitted curve in the direction sought with a large enough effect; inconclusive = small, poorly fitted or top-dose-only effect, or another doubt; inactive = no such curve, though single readings can be large; an effect the other way counts as inactive or inconclusive.
SMILES,Sfp PPTase inh,TDP1 block,HP1b binding inh,JMJD2A Tudor,G9a inh,BAZ2B inh
CCOc1ccc(/C=C2\SC(=S)N(CCC(=O)N(CCO)c3ccccc3)C2=O)cc1,?,/,.,?,16µM,?
Cc1cccc(C)c1NC(=O)C(=O)NCC1CCCN1S(=O)(=O)c1cccs1 (centres undefined),/,/,.,.,.,.
COc1ccc(/C=C/CN2CCC(n3nccc3NC(=O)C3CCCC3)CC2)cc1,.,.,.,.,/,.
O=C(COC(=O)c1cccs1)NCc1ccco1,.,45µM,50µM,35µM,?,50µM
COC(=O)c1oc2ccc(Br)cc2c1NC(=O)CCN1CCOCC1,.,.,.,.,.,.
COCCCNCCCCOc1ccc(Br)cc1C,.,.,?,20µM,10µM,?
CC(C)CC(NC(=O)CC12CC3CC(CC(C3)C1)C2)C(=O)NC1=NCCS1 (centres undefined),.,.,.,22µM,/,.
COc1ccc(Br)cc1CNC(=O)Cn1ncn2nc(-c3cccs3)cc2c1=O,/,.,.,.,.,.
COc1ccc(OC)c(NC(=O)C2CCN(Cc3cnn(-c4ccccc4)c3-n3cccc3)CC2)c1,.,.,?,50.1µM,44.7µM,?
O=C(COC(=O)COc1ccc(Cl)cc1)Nc1ccc2c(c1)OCCO2,/,.,.,.,.[12.7 µM],.
Cc1cccc(NS(=O)(=O)c2ccc3[nH]c(=O)cc(C(=O)OC(C)C(=O)Nc4ccc([N+](=O)[O-])cc4)c3c2)c1 (centres undefined),.,.,.,?,44.7µM,.
CCOC(=O)CN(C(=O)CSc1nnc(COc2ccc(OC)cc2)n1CC)c1ccccc1,.,/,.,.,.[12.7 µM],.
N#Cc1nc(Nc2cccc3ccccc23)nc(NC2CCCC2)n1,/,.,/,.,/,/
Nc1ncnc2c1ncn2[C@@H]1O[C@H](CNC(=O)[C@@H](N)COCc2ccccc2)[C@@H](O)[C@H]1O,/,.,.,.,/,/
CCN=c1scc(-c2cccs2)n1/N=C/c1cc(OC)ccc1O,?,.,14.1µM,39.8µM,?,12.6µM
Cc1ccc(C(C)C)c(OCCN(C)C)c1,?,/,?,2.82µM,3.55µM,35.5µM
COc1ccc(OC)c(C(c2nnnn2C2CCCC2)N2CCc3ccccc3C2)c1 (centres undefined),.,.,.,.,?,?
CC1=Nc2ccccc2/C1=C/c1sc(=S)n(-c2cccc(C(=O)O)c2)c1O,.,.,?,?,25µM,?
NC(=O)c1ccsc1NC(=O)CCS(=O)(=O)c1ccc(Cl)cc1,/,.,.,.,35µM,.
Cc1nn(-c2ccccc2)c(OC(=O)c2cccs2)c1S(=O)(=O)c1ccccc1,.,.,.,.,.[12.7 µM],.
CCOC(=O)c1csc(NNC=O)n1,.,.,.,.,.,.
CCCCN(C)S(=O)(=O)c1ccc(C(=O)Nc2nnc(C3=COCCO3)o2)cc1,.,.,.,?,?,/
CN1CCN(C2=C(NS(=O)(=O)c3ccccc3)C(=O)c3ccccc3C2=O)CC1,.,.,.,.,28µM,?
CC(C)(C)NC(=S)N/N=C/c1cccnc1,.,/,.,.,.,.
Cc1ccc(-c2nn(-c3ccccc3)c3[nH]c(=O)c(CNCCN(C)C)cc23)cc1,?,.,/,/,.[12.7 µM],.
SMILES,Sfp PPTase inh,TDP1 block,HP1b binding inh,JMJD2A Tudor,G9a inh,BAZ2B inh
C=C[C@@H]1c2cccc(C)c2N(S(=O)(=O)c2ccc(C)cc2)[C@H](c2ccc(OC(C)=O)cc2)C1(C#N)C#N,/,.,.,.,/,/
O=C(NC(=S)Nc1cccc2c(O)cccc12)c1ccco1,50.1µM,.,?,?,/,?
O=C(CCC(=O)c1ccc(-c2ccccc2)cc1)Nc1cccnc1,.,/,.,.,50µM,.
Cc1ccccc1Cn1c2ccccc2c2cnn(CC(=O)NC(C)CCc3ccccc3)c(=O)c21 (centres undefined),/,.,.,.,.,.
CCCCc1nc2ccccc2[nH]1,.,.,.,.,.,.
CC(C)CN(C(=O)c1cc(Cl)nc2ccccc12)c1c(N)n(Cc2ccccc2)c(=O)[nH]c1=O,/,/,.,.,.,.
Cc1cccc(-c2n[nH]c(=S)n2C)c1,.,.,?,4.5µM,28µM,.
CCN(CC(=O)Nc1c(F)cccc1F)C(=O)Cc1ccc2c(c1)CCC2,/,.,?,.,10µM,.
Cn1cc(C(CO)Cc2ccccc2)c2ccccc21 (centres undefined),/,.,.,.,.[2.33 µM],.
COc1ccc(-c2cc3ccc(OCC(N)=O)cc3oc2=O)cc1OC,.,.,.,.,.,.
O=c1nc2s/c(=C\c3ccco3)c(=O)n2nc1Cc1ccc(F)cc1,45µM,?,?,56µM,?,22µM
C/C(=N\Nc1ccc(Cl)c(C(=O)O)c1)c1ccccn1,79µM,.,.,.[11.4 µM],/,.
Cc1cc(Cl)cc(C)c1OCCCCn1ccnc1,.,.,.,?,32µM,.
CCOc1ccc(NC(=O)CN(C)C(=O)c2cccnc2Sc2ccc(Cl)cc2)cc1OCC,/,.,.,.,.[0.501 µM],.
CC(C)[C@H](Nc1ccc(C(F)(F)F)cc1[N+](=O)[O-])C(=O)O,.,.,.,.,/,.
Oc1cccc(CN2CCOCC2)c1O,/,/,71µM,10µM,/,/
CCn1c(=O)n(CC)c2cc(N3CCCC3)c(NC(=O)c3ccccc3)cc21,.,.,.,.,39.8µM,?
O=C(NCCc1ccc(F)cc1)C(=O)NCC(c1ccc2c(c1)OCO2)N1CCOCC1 (centres undefined),/,.,.,.,.,.
COc1ccc(Br)cc1CNCCSc1nnnn1C,.,.,.,.,56µM,.
Cn1cnc([N+](=O)[O-])c1S(=O)(=O)Oc1ccc(Cl)cc1,/,/,.,.,/,/
CC(OC(=O)c1ccc2c(c1)OCO2)C(=O)NC1CCCCC1C (centres undefined),/,.,.,.,28µM,.
CC(=O)c1cccc(NC(=S)N2CCc3ccccc32)c1,.,.,.,.,35.5µM,.
Cc1cc(C)c(C(=O)c2ccccc2)c(C)c1,/,/,.,.,/,/
COCCn1c(=O)[nH]c2cc(C(=O)NCCN3CCN(c4ccc(OC)cc4)CC3)ccc2c1=O,.,.,.,.,10µM,.
N#Cc1c2n(c(=S)n(-c3ccccc3[N+](=O)[O-])c1=O)CCCCC2,?,.,.,?,40µM,/
Cc1ccc(O/C=C2/Nn3c(nnc3-c3cc(-c4ccccc4)n[nH]3)S2)cc1,/,.,.,.,/,/
Cc1c(C(=O)O)sc2nc(CSc3ncc(C(F)(F)F)cc3Cl)[nH]c(=O)c12,.,/,?,50µM,.,50µM
COC(=O)c1ccc(N2CCCCC2)c(N)c1,.,.,.,.,/,.
O=[N+]([O-])c1ccc(Cl)c(-c2ccc(/C=N/c3c(-c4ccco4)nc4ccccn34)o2)c1,.,.,?,?,?,?
CC(=O)C1=C(C)N(Cc2ccccc2)C(=O)N[C@@H]1c1cccc(C(F)(F)F)c1,.,.,.,.,50µM,.
